Assay outcomes from PubChem BioAssay.
GPR151 activ: activates the human receptor GPR151. Q8TDV0. PathHunter beta-arrestin GPR151 cells, luminescence. activation, % at 11.2 µM. 650,000 compounds, 1% hits. AID 1508602; in the data active means activation above about 4.9%;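 further: 0% = median of compound wells and 100% = cells with positive control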
Target sequence (Q8TDV0 whole entry, looked up): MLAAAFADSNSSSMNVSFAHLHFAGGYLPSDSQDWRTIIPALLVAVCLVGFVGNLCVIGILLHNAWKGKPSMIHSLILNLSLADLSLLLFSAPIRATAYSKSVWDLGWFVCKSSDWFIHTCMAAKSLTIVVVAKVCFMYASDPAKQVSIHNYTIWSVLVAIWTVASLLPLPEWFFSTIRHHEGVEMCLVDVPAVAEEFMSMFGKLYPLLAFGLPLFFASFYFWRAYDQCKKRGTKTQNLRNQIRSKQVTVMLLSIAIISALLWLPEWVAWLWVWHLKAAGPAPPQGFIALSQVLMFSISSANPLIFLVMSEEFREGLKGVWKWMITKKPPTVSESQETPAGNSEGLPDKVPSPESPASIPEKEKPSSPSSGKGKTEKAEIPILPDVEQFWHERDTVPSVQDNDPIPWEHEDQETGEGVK
TEAD-YAP inh: TEAD-YAP interaction inhibition; HEK-TIYL cells, TEAD-Gal4/YAP UAS-luciferase luminescence; inhibition, % at 9.12 µM; 640,000 compounds, 1.4% hits; in the data active means inhibition above about 32%;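 further: 0% = median of test compound wells and 100% = reference inhibitor wells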
FBW7 act: activators of human E3 ligase FBW7. Q969H0. AlphaScreen FBW7–phospho-cyclin E peptide binding, activator screen. normalized activity (activation), % at 26.1 µM. 650,000 compounds, 0.13% hits; in the data active means normalized activity above about 1.9%;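 further: purified mutant Fbw7 with reduced substrate affinity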
MITF inh: blocks human microphthalmia-associated transcription factor; O75030; inhibition, % at 2.6 µM; AlphaScreen MITF homodimerization, bead proximity signal; 650,000 compounds, 0.91% hits; AID 1259374; in the data active means inhibition above about 50%;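 further: 0% = vehicle wells with protein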
* = called active by the depositor. Only some compounds are listed: those with a hit (about 3.4% of all), similar ones and a draw of the others.

SMILES	GPR151 activ	TEAD-YAP inh	FBW7 act	MITF inh
Cc1ccc2oc(-c3ccc(Cl)c(N)c3)nc2c1	-10	68*	0	7
CSc1ccc(/C=N\NC(=O)c2ccccn2)cc1	-7	49*	1	11
CCOC(=O)N1CCN(C(=O)CSc2nnc(-c3c[nH]c4ccccc34)n2CC)CC1	-2	36*	0	-13
Cc1cc(C)c(C(=O)/C=C/c2ccccc2F)c(=O)[nH]1	0	66*	0	-20
COc1ccc2c(c1)CC(C(=O)Nc1cc3cc(-c4ccncc4)ccc3cn1)CO2 (stereo unspecified)	-2	59*	0	-9
c1ccc(N2CCN(c3nc(Nc4ccc(N5CCOCC5)cc4)c4ncn(-c5ccsc5)c4n3)CC2)nc1	0	38*	0	20
CC(C)N(Cc1nc(-c2ccccc2)no1)C(=O)CN1C(=O)c2ccccc2C1=O	0	-3	0	1
COc1ccc(-c2n[nH]c(=S)n2Cc2ccco2)cc1OC	1	-7	0	-13
Cc1cccc(-n2cc(-c3ccccc3)c3c(NCCc4ccc(Cl)cc4)ncnc32)c1	0	0	0	-3
O=C(N/N=C/c1ccco1)c1cccc(I)c1	1	-4	0	7
CCOc1ccc(C2=NN3C(C2)c2cccc(OCC)c2OC3c2cccc(F)c2)cc1 (stereo unspecified)	1	1	0	7
COc1ccc(-c2nc(C(=O)Nc3cc(OC)c(OC)c(OC)c3)cs2)cc1	0	14	1	2
COc1ccc(Cc2nnc(C3CCN(C(=O)Cn4cnc5ccccc54)CC3)s2)cc1	2	54*	0	-3
O=C(Nc1ccc(-c2cn3ccsc3n2)cc1)c1cccnc1Cl	-1	46*	1	10
C=CCn1c(=O)c2c3c(sc2n2c(Nc4ccc(C(=O)OCC)cc4)nnc12)CCC3	-2	11	1	9
CCc1c(C)nc2ncnn2c1N1CCCC(C(=O)Nc2nnc(C)s2)C1 (stereo unspecified)	1	48*	0	-1
COc1cccc(C(=O)/C=C/Nc2cccc(O)c2)c1	-9	97*	1	17
CN(C)CCNC(=O)c1ccc(S(=O)(=O)c2ccc(Br)cc2)c([N+](=O)[O-])c1	-1	55*	0	2
COCCOC(=O)C1=C(C)NC(=O)NC1c1ccc(F)cc1 (stereo unspecified)	4	0	0	-2
O=C1NC2(CCN(C(=O)c3nccc4ccccc34)CC2)Nc2ccc(Cl)cc21	1	78*	0	-9
CC(=O)/C=C1\N(C)c2ccccc2C1(C)C	1	-10	0	10
CCOc1ccc(C(=O)N2CCN(c3oc(-c4ccc(Cl)cc4)nc3C#N)CC2)cc1	2	2	0	-3
CCOc1cc(C2C(C(=O)OCCc3ccccc3)=C(C)NC3=C2C(=O)CC(C)(C)C3)cc(Cl)c1O (stereo unspecified)	2	12	0	9
C=CCN(c1ccccc1)S(=O)(=O)c1ccc(F)c(C(=O)Nc2ccc(OCC)cc2)c1	-1	39*	1	15
CCOC(=O)c1[nH]c(/C=N/NC(=O)c2ccncc2)c(C(=O)OCC)c1C	0	60*	0	-15
SMILES	GPR151 activ	TEAD-YAP inh	FBW7 act	MITF inh
Cn1c(Nc2nc(Nc3ccc4c(c3)OCO4)c3[nH]cnc3n2)nc2ccccc21	1	-8	14*	-1
c1ccc(CNc2ncnc3ccccc23)cc1	0	51*	0	-11
COc1ccc(C)cc1NC(=O)NCCNc1cc(-n2nc(C)cc2C)ncn1	0	51*	0	0
Cc1cnc(Nc2ncccn2)nc1Nc1ccc(N2CCOCC2)cc1	0	1	0	2
O=C(CSc1ccccc1)N1CCN(c2nc3ccccc3s2)CC1	-7	38*	0	3
Cc1ccc(OCC(=O)Nc2cccc(C(=O)O)c2)cc1	4	69*	0	-10
C=CCN1C(=O)/C(=C\c2ccc3c(c2)OCO3)C(C(=O)OC)=C1C	-1	2	0	23
Cc1nn(C)c(C)c1-c1cccc(C(=O)Nc2ccc(N3CCOCC3)cc2)n1	0	45*	0	-7
O=C(Nc1ccc(N2CCOCC2)cc1)c1cc([N+](=O)[O-])ccc1Cl	0	35*	0	-1
CC(=O)C1=C(C)NC(SCC(=O)O)=C(C#N)C1c1ccccc1 (stereo unspecified)	0	-8	0	14
CCc1nnc2n1N=C(c1ccc(OC)c(OC)c1)CS2	0	-28	0	-13
Cn1c(=O)c2c(nc(SCC(=O)O)n2Cc2ccc(F)cc2Cl)n(C)c1=O	1	-7	0	12
O=C(O)c1c[nH]c2ccc(S(=O)(=O)N3CCCc4ccccc43)cc2c1=O	1	48*	0	1
CCOc1ccc(N2C3=[N+](CCC3)CC2(O)c2ccc(Cl)cc2)cc1 (stereo unspecified)	-1	30	0	-13
Cc1ccc(-c2nc3s/c(=C\c4cn(-c5ccccc5)nc4-c4ccc(F)cc4)c(=O)n3n2)cc1	-1	5	2	25
COc1cc(C(=O)N2CCN(Cc3ccccc3F)CC2)cc(OC)c1OC	0	13	0	18
CN(Cc1cc([N+](=O)[O-])c2cccnc2c1O)C1CCCCC1	-2	29	-1	114*
COc1ccc(NC(=O)c2cc([N+](=O)[O-])ccc2O)cc1	-10	86*	1	-7
COC(=O)c1ccccc1NC(=O)COC(=O)CNC(=O)COc1ccccc1	3	-4	0	-11
O=[N+]([O-])c1cccc(S(=O)(=O)N2CCc3ccccc3C2)c1	1	1	0	0
Cn1c(=O)c2c(SCC(=O)O)nc(-c3ccco3)nc2n(C)c1=O	0	-13	0	-14
OCC1CCN(C2CCCN(Cc3cccc(Cl)c3)C2)CC1 (stereo unspecified)	-1	7	0	13
CCOC(=O)c1ccc(NC(=O)c2cccc(S(=O)(=O)N(CC)CC)c2)cc1	1	43*	0	5
O=C1CCCN1CCCNc1nc(Nc2cnccn2)nc2c1ncn2CCN1CCCC1=O	0	6	0	3
O=C(O)C1Nc2c(F)cccc2C2C=CCC12 (stereo unspecified)	-1	8	0	78*
Cc1ncn(-c2ccc(Nc3nccc(Nc4ccccc4-c4ccn[nH]4)n3)cc2)n1	2	64*	0	1
Cc1nc2ccc(NS(=O)(=O)c3ccc(C(C)C)cc3)cc2s1	2	32*	0	6
O=C(/C=C/c1cccs1)Nc1cc([N+](=O)[O-])ccc1Cl	1	-1	0	15
Nc1cccc(-c2nc(NC3CC3)c3[nH]cnc3n2)c1	-1	-5	0	-2
O=C(c1cnc(N2CCN(c3ccccn3)CC2)c2ccccc12)N1CCN(Cc2ccc3c(c2)OCO3)CC1	2	57*	0	0
